Cycloheximide cs = Cycloheximide Counterscreen for Small Molecule Inhibitors of Shiga Toxin; cell reporter, cycloheximide protein synthesis inhibition counterscreen; max response, %; hit rate 12% among 300,000; in the data active means max response mostly above about 13%, no sharp cut-off; inactive means mostly below about 14%; further: read at 38.3 µM for the half of the compounds with a filed dose
AMA1-RON2 inh = qHTS for Inhibitors of AMA1-RON; Towards Development of Antimalarial Drug Lead: Primary Screen; Plasmodium falciparum AMA1 (3D7) - RON2 peptide interaction; AlphaScreen AMA1-biotinylated RON2 peptide binding; Potency, µM (top dose mostly 58.2 µM), actives largely listed as inhibitors; hit rate 0.2% among 360,000; AID 720542, 2013; further: nearly all actives have a fitted effect of over 45% in size
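AMA1 (3D7) with his tag at 25 nM final met compounds first, then biotinylated RON2 peptide at 25 nM; detection used donor plus acceptor beads, 10 µg/mL apiece, read by AlphaScreen after 30 min at room temperature.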
SARS PLpro yeast = qHTS of Yeast-based Assay for SARS-CoV PLP | S. cerevisiae expressing SARS-CoV PLpro, growth rescue | AID 485353, 2010 | Potency, µM (top dose mostly 32.9 µM), most hits filed as activators | hit rate 0.19% among 330,000; calls by dose curve; further: nearly all actives have a fitted effect of over 55% in size
AmpC detergent = qHTS Inhibitors of AmpC Beta-Lactamase (assay with detergent); hit rate 0.041% among 370,000; P00811; AmpC hydrolysis of nitrocefin, absorbance 480 nm, 0.01% Triton; Potency, µM (highest dose often 114 µM), actives largely listed as inhibitors; further: nearly all actives have a fitted effect of over 25% in size
Target sequence (P00811 whole entry, looked up): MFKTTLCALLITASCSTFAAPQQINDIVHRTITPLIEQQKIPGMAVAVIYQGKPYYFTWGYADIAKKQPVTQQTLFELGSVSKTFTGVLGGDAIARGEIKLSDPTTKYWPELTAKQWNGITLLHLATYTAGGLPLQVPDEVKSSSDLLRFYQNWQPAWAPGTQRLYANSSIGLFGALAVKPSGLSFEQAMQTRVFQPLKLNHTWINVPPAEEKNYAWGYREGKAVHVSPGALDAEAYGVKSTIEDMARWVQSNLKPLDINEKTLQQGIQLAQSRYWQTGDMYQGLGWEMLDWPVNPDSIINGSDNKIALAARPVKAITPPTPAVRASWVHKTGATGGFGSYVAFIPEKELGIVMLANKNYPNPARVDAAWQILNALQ
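20 mM phosphate pH 7.0 + 0.01% (detergent screen) or 0.0001% Triton X-100; 5.3 nM AmpC reagent; cpd preinc 15 min RT; nitrocefin (800 uM stock) to start; A480 q20 s × 4 min; Activity was normalised to no-enzyme and no-compound control wells.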
Shiga inhibitor = A qHTS for Small Molecule Inhibitors of Shiga Toxin | inhibition, % at 38.7 µM | hit rate 9.2% among 290,000 | Vero cells, Shiga toxin protein synthesis inhibition reporter; in the data active means inhibition mostly above about 28%, no sharp cut-off; inactive means mostly below about 43%
AmpC no deterg = qHTS Inhibitors of AmpC Beta-Lactamase (assay without detergent). AmpC nitrocefin hydrolysis, absorbance 480 nm, 0.0001% Triton. P00811. AID 485341, 2010. hit rate 0.52% among 330,000. Potency, µM (titrated, usually from 57.1 µM), most hits filed as inhibitors; further: nearly all actives have a fitted effect of over 20% in size
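20 mM phosphate pH 7.0 + 0.01% (detergent screen) or 0.0001% Triton X-100; 5.3 nM AmpC reagent; cpd preinc 15 min RT; nitrocefin (800 uM stock) to start; A480 q20 s × 4 min; Activity was normalised to no-enzyme and no-compound control wells.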
Large screens that a line does not name were inactive. The entries come from a sample that favours hits as a whole. Unless noted, the call rests on the fitted dose curve; in most records, active means well fitted curve in the direction sought with a large enough effect; inconclusive means small, poorly fitted or top-dose-only effect, or another doubt; inactive means no such curve, though single readings can be large; an effect the other way counts as inactive or inconclusive.

O=c1c2ccccc2nc(COc2ccccc2)n1/N=C/c1ccco1	Cycloheximide cs 35, Shiga inhibitor 69
CCOC(=O)c1sc(/N=C/c2ccc(O)cc2O)cc1C	Cycloheximide cs 40, Shiga inhibitor 41
Cc1cc(OCc2cc(C(=O)NCc3csc(C(C)C)n3)no2)cc(C)c1Cl	Cycloheximide cs 20.0
Nc1c(C(=O)NCCc2ccccc2)nnn1Cc1ccccc1	Cycloheximide cs 30, Shiga inhibitor 43
CCn1c(SCc2nc3ccccc3[nH]2)nnc1-c1cccnc1	none
O=C(O)CCC(=O)Nc1nc2ccccc2s1	AmpC detergent inconclusive
CC(C)CN1CCC(=O)N([C@H](CSc2ccc(Br)cc2)Cc2ccccc2)CC1	none
C/C(=N\O)C(=O)NCc1ccccn1	none
COc1ccc(C(=O)Nc2ccc(Cn3ccnc3)cc2)cc1OC	Cycloheximide cs 13.0, AmpC detergent inconclusive, Shiga inhibitor 21.3
COc1cc2nc(Nc3ccc(F)cc3)nc(N)c2cc1OC	Cycloheximide cs 17
COc1ccc(C2=N[C@@H](C(C)C)CO2)cc1	Cycloheximide cs 64, Shiga inhibitor active (no result: AMA1-RON2 inh, SARS PLpro yeast, AmpC detergent, AmpC no deterg)
CCOc1cc(CNC(=O)c2cc(-c3ccccc3)n[nH]2)cc(OCC)c1OCC	none (no result: Cycloheximide cs, AMA1-RON2 inh, SARS PLpro yeast, Shiga inhibitor, AmpC no deterg)
CNC(=O)c1c(NC(=O)Cc2coc3ccc(C)cc23)sc2c1CCCC2	none (no result: Cycloheximide cs, AMA1-RON2 inh, SARS PLpro yeast, Shiga inhibitor, AmpC no deterg)
Cc1cccc(-n2nnc(C(=O)NCc3ccccc3)c2N)c1	Cycloheximide cs 12
Cc1cccc(OCCN2C(=O)c3ccccc3C2=O)c1	Cycloheximide cs 49, Shiga inhibitor 89
CCCCOc1ccc(C2CC(=O)NC2=O)cc1 (centres undefined)	Cycloheximide cs 36, AmpC detergent inconclusive, Shiga inhibitor 67
CCc1ccccc1Oc1coc2cc(O)ccc2c1=O	none
O=C(Oc1ccc2ccc(O)cc2c1)c1ccccc1Cl	Cycloheximide cs 32, Shiga inhibitor 44
CN(C)c1ccc(C(=S)N2CCN(c3ccccc3)CC2)cc1	Cycloheximide cs 25.0, AMA1-RON2 inh inconclusive
S=c1[nH]nc(COc2ccccc2)n1/N=C/C=C/c1ccco1	AmpC no deterg 16µM
CCOc1ccc(N2C(=O)CCC2=O)cc1	AmpC detergent inconclusive
O=[N+]([O-])c1ccccc1/C=N/N1CCN(Cc2ccccc2)CC1	Cycloheximide cs 45, AMA1-RON2 inh 28µM (no result: Shiga inhibitor)
CN1CCc2c(sc(NC(=O)Cc3ccccc3)c2C#N)C1	none
O=C(CSc1nnc2ccccn12)N1CCc2ccccc21	Cycloheximide cs 20, Shiga inhibitor 62
Cc1cccc(NC(=O)c2cn(-c3ccccc3)nc2-c2ccccc2)c1	Cycloheximide cs 13.3
Cc1csc(Nc2cccc3ccccc23)n1	Cycloheximide cs 21
O=C(OCN1C(=O)c2ccccc2C1=O)c1ccccc1	AmpC detergent inconclusive
CN(C)C(=O)c1cc(C(=O)c2ccc(C(F)(F)F)cc2F)c[nH]1	Cycloheximide cs 42, AmpC detergent inconclusive, Shiga inhibitor 92
O=C(NCc1ccccc1)c1cccc(COc2ccc(Cl)cc2)c1	Cycloheximide cs 130.5, Shiga inhibitor 199.5
O=C(Nc1ccccc1)c1nnn(Cc2ccccc2)c1NC(=O)C(F)(F)F	Cycloheximide cs 45, AmpC detergent inconclusive, Shiga inhibitor 79
CCOC(=O)c1ccc(Nc2nnc(C(C)(C)C)c(=O)[nH]2)cc1	none
O=C(Nc1nnc(-c2ccc3c(c2)OCCO3)o1)C1CCCCC1	Cycloheximide cs 43.5, Shiga inhibitor 130.7
CCCC1CCC(c2ccc(OCC)cc2)=CC1=O (centres undefined)	Cycloheximide cs 43.4, Shiga inhibitor 33.9
CCOc1ccc(-c2nnc(NC(=O)C3CCCC3)o2)cc1	Cycloheximide cs 34.8, Shiga inhibitor 42.3
CC1=C/C(=N\OS(=O)(=O)c2ccccc2)C(C(C)C)=CC1=O	Cycloheximide cs 21, AMA1-RON2 inh inconclusive
CCOC(=O)CNC(=O)CSc1nc2ncc(Br)cc2[nH]1	none
CCC(=O)N=c1sc2c(C)cc(C)cc2n1CC(=O)OC	none
CC(=O)c1ccc(N2CCN(S(=O)(=O)c3cccc(S(=O)(=O)N4CCOCC4)c3)CC2)cc1	AmpC detergent inconclusive
CN1CCN(CC(=O)Nc2ccc([N+](=O)[O-])cc2C(=O)c2ccccc2)CC1	AmpC detergent inconclusive
CN1CCN(/N=C/c2cccc(Cl)c2Cl)CC1	Cycloheximide cs 29, Shiga inhibitor 41
CC1CCN(C(=S)c2ccc(N(C)C)cc2)CC1	Shiga inhibitor 62.3
CN(C)C(=O)c1cc(C(=O)c2ccc(F)cc2F)c[nH]1	Cycloheximide cs 16, Shiga inhibitor 102
Cc1cc(Oc2ccc(N)cn2)ccc1Cl	none
O=C(O)c1ccc2nc(-c3ccccc3)c(-c3ccccc3)nc2c1	Cycloheximide cs 56, Shiga inhibitor 65
COc1ccc(NC(=O)COC(=O)CCCOc2ccc(Cl)cc2Cl)cc1	none
Cc1cc(C(=O)Nc2cccc3ccccc23)c(C)o1	Cycloheximide cs 25
CCOC(=O)c1cc(=O)n2nc(-c3ccccc3F)nc2s1	none
O=C(c1ccc(Br)cc1)c1coc2ccc(O)cc12	none (no result: Cycloheximide cs, SARS PLpro yeast, AmpC detergent, Shiga inhibitor, AmpC no deterg)
Cc1csc(Nc2ccccc2C(F)(F)F)n1	Cycloheximide cs 21
CC(C)CCNC(=O)c1ccc(NC(=O)C2=CSCCO2)cc1	Cycloheximide cs 23.7, Shiga inhibitor 58.6
CCOC(=O)C1CCN(Cc2ccccc2C(F)(F)F)CC1	none
O=C(N/N=C/c1ccc2c(c1)OCO2)c1cccc2ccccc12	none
CCCCNC(=O)Nc1nc2ccccc2s1	AmpC detergent inconclusive, Shiga inhibitor 70.6
CCOC(=O)c1sc(=NC(=O)c2cccs2)n(C)c1C	Cycloheximide cs 48.4, Shiga inhibitor 95.9
COc1ccc(/C=N/NC(=O)c2sccc2C)c2ccccc12	none (no result: Cycloheximide cs, SARS PLpro yeast, AmpC detergent, Shiga inhibitor, AmpC no deterg)
CC(=O)c1ccc(N2CCN(CC3CCCCC3)CC2)cc1	none
Cc1cccc(NC(=O)c2c(C)nn(-c3ccccc3)c2Cl)c1	Cycloheximide cs 46.8, AmpC detergent inconclusive, Shiga inhibitor 113.3
Fc1ccc(COc2ccc(-c3nnco3)cc2)c(Cl)c1	Cycloheximide cs 30, Shiga inhibitor 84

Screening results: PubChem BioAssay, National Center for Advancing Translational Sciences (NCATS)
